Source: PubChem BioAssay (NCATS)
Where “and” joins values, the source holds several entries; their conditions need not be identical. Identical values can stand only once. Inconclusive results are not listed. Where a call stands in place of a potency, no number is given. A structure can be active in one record and inactive in another. Values without a mark were called inactive. Calls of active or inactive are those of the source. Calls come from the whole dose curve; as a rule, active = well fitted curve in the direction sought with a large enough effect; inconclusive = small, poorly fitted or top-dose-only effect, or another doubt; inactive = no such curve, though single readings can be large; an effect the other way counts as inactive or inconclusive.

Legend:
[1] = system: CRL-7250; assay: Cytotoxic Profiling of Annotated Libraries Using Quantitative High-Throughput Screening (AID 1296008); details: Five cell lines viability, CellTiter-Glo ATP luminescence, 48-72 h; max response: active compounds read low; note: nearly all actives have a fitted effect of over 60% in size; note: potency is the fitted concentration of half-maximal effect
Procedure, shortened: (§1)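 Cells exposed to compounds for 48 or 72 hr at 37 degrees Celsius. Viability read as ATP-coupled luminescence with CellTiter-Glo after 10 min at room temperature.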

[2] = system: HaCat; assay: as above; details: Five cell lines viability, CellTiter-Glo ATP luminescence, 48-72 h; max response: active compounds read low
Procedure, shortened: as §1

[3] = system: KB-3-1; assay: as above; details: Five cell lines viability, CellTiter-Glo ATP luminescence, 48-72 h; max response: active compounds read low
Procedure, shortened: as §1

[4] = system: NIH3T3; assay: as above; details: Five cell lines viability, CellTiter-Glo ATP luminescence, 48-72 h; max response: active compounds read low
Procedure, shortened: as §1

[5] = system: MCC-13; assay: qHTS assay to identify novel small-molecules to repurpose for Merkel cell carcinoma treatment (AID 1296009); details: MCC and control cell lines, CellTiter-Glo viability, 72 h; series mostly up to 46 µM; note: nearly all actives have a fitted effect of over 60% in size; note: potency is the fitted concentration of half-maximal effect
Procedure, shortened: (§2)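 Cells were incubated with compound for 72 hr at 37 degree celsius before CellTiter-Glo addition. Luminescence was normalized with no-cell wells as full cytotoxicity and DMSO as baseline.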

[6] = system: MKL-1; assay: as above; details: MCC and control cell lines, CellTiter-Glo viability, 72 h; series mostly up to 46 µM
Procedure, shortened: as §2

[7] = system: MKL-2; assay: as above; details: MCC and control cell lines, CellTiter-Glo viability, 72 h; series mostly up to 46 µM
Procedure, shortened: as §2

[8] = system: UISO; assay: as above; details: MCC and control cell lines, CellTiter-Glo viability, 72 h; series mostly up to 46 µM
Procedure, shortened: as §2

[9] = system: WaGa; assay: as above; details: MCC and control cell lines, CellTiter-Glo viability, 72 h; series mostly up to 46 µM
Procedure, shortened: as §2

[10] = system: C33A; assay: Primary qHTS to identify gynecologic anti-cancer compounds using libraries of approved drugs and bioactive compounds (AID 1345084); details: Gynecologic cancer cell panel viability, ATPlite luminescence, 48 h; series mostly up to 57.5 µM; note: nearly all actives have a fitted effect of over 55% in size
Procedure, shortened: (§3)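 Luminescence from the ATPlite ATP-monitoring reagent indicates viable cell number; lower signal means cytotoxicity. Cells received compound 16 h after seeding and were exposed for 48 h across five concentrations.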

[11] = system: CASKI; assay: as above; details: Gynecologic cancer cell panel viability, ATPlite luminescence, 48 h; series mostly up to 57.5 µM
Procedure, shortened: as §3

[12] = system: Es-2; assay: as above; details: Gynecologic cancer cell panel viability, ATPlite luminescence, 48 h; series mostly up to 57.5 µM
Procedure, shortened: as §3

[13] = system: HEK293; assay: Cytotoxic Profiling of Annotated Libraries Using Quantitative High-Throughput Screening (AID 1296008); details: Five cell lines viability, CellTiter-Glo ATP luminescence, 48-72 h; max response: active compounds read low; note: nearly all actives have a fitted effect of over 60% in size; note: potency is the fitted concentration of half-maximal effect
Procedure, shortened: as §1

[14] = system: MCC-26; assay: qHTS assay to identify novel small-molecules to repurpose for Merkel cell carcinoma treatment (AID 1296009); details: MCC and control cell lines, CellTiter-Glo viability, 72 h; series mostly up to 46 µM; note: nearly all actives have a fitted effect of over 60% in size; note: potency is the fitted concentration of half-maximal effect
Procedure, shortened: as §2

[15] = system: HACAT; assay: as above; details: MCC and control cell lines, CellTiter-Glo viability, 72 h; at 44.8 µM (top of the series) unless noted
Procedure, shortened: as §2

[16] = system: CAOV3; assay: Primary qHTS to identify gynecologic anti-cancer compounds using libraries of approved drugs and bioactive compounds (AID 1345084); details: Gynecologic cancer cell panel viability, ATPlite luminescence, 48 h; series mostly up to 57.5 µM; note: nearly all actives have a fitted effect of over 55% in size
Procedure, shortened: as §3

[17] = system: NIH3T3; assay: qHTS assay to identify novel small-molecules to repurpose for Merkel cell carcinoma treatment (AID 1296009); details: MCC and control cell lines, CellTiter-Glo viability, 72 h; at 44.8 µM (top of the series) unless noted; note: nearly all actives have a fitted effect of over 60% in size; note: potency is the fitted concentration of half-maximal effect
Procedure, shortened: as §2

[18] = system: W2; assay: qHTS profiling for inhibitors of Plasmodium falciparum proliferation (AID 504749); note: nearly all actives have a fitted effect of over 60% in size; details: P. falciparum in erythrocytes, SYBR Green DNA, 72 h; series mostly up to 28.7 µM
Procedure, shortened: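 Readout was DNA-dye fluorescence from lysed cultures, ex 485/em 535 nm. Parasitized red cells had grown 72 h with compound; data scaled between 0.29 uM artemisinin and DMSO wells and corrected using vehicle-only plates.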

[19] = system: CRL-7250; assay: qHTS assay to identify novel small-molecules to repurpose for Merkel cell carcinoma treatment (AID 1296009); details: MCC and control cell lines, CellTiter-Glo viability, 72 h; at 44.8 µM (top of the series) unless noted; note: nearly all actives have a fitted effect of over 60% in size; note: potency is the fitted concentration of half-maximal effect
Procedure, shortened: as §2

SMILES: COC(=O)c1cncn1C(C)c1ccccc1 (stereo unspecified)
- max response [1]: -11.1%
- max response [2]: -2.03%
- max response [3]: -9.65%
- max response [4]: 3.22%
- Potency [5]: inactive
- Potency [6]: inactive
- Potency [7]: inactive
- Potency [8]: inactive
- Potency [9]: inactive
- Potency [10]: inactive
- Potency [11]: inactive
- Potency [12]: inactive

SMILES: N=c1c2c(-c3ccccc3)c(-c3ccccc3)n(Cc3ccccc3)c2ncn1C1CCC(O)CC1 (stereo unspecified)
- Potency [13]: 0.418 µM (active)
- max response [2]: -23%
- max response [4]: -14.3%
- Potency [14]: inactive
- Potency [6]: 18.7 µM (active)
- Potency [7]: 14.8 µM (active)
- Potency [8]: 3.72 µM (active)
- Potency [9]: 2.64 µM (active)

SMILES: C[C@](O)(COc1ccc(C#N)cc1)C(=O)Nc1ccc(C#N)c(C(F)(F)F)c1
- max response [1]: -6.61%
- outcome [2]: inactive
- max response [3]: -23.6%
- outcome [15]: inactive
- Potency [5]: inactive
- Potency [14]: inactive
- Potency [6]: inactive
- Potency [7]: inactive
- Potency [8]: inactive
- Potency [9]: inactive

SMILES: C=C[C@@H]1CN2CCC1C[C@@H]2[C@@H](O)c1ccnc2ccccc12 (stereo partly specified)
- max response [1]: -5.2%
- max response [2]: -17.4%
- max response [4]: -16.7%
- Potency [5]: inactive
- Potency [14]: inactive
- Potency [6]: inactive
- Potency [7]: inactive
- Potency [9]: inactive

SMILES: Oc1ccc2c3c1O[C@H]1[C@@H](O)C=C[C@H]4[C@@H](C2)NCC[C@@]341
- max response [1]: -20.7%
- max response [2]: -5.53%
- max response [3]: -5.17%
- max response [4]: -2.9%
- Potency [5]: inactive
- Potency [14]: inactive
- Potency [8]: inactive
- Potency [9]: 25 µM (active)
- Potency [10]: inactive
- Potency [16]: inactive
- Potency [11]: inactive
- Potency [12]: inactive

SMILES: O=C(O)c1cc(Oc2ccc(C(F)(F)F)cc2Cl)ccc1[N+](=O)[O-]
- max response [1]: -0.373%
- max response [3]: -8.96%
- Potency [5]: inactive
- Potency [6]: inactive
- Potency [7]: inactive
- Potency [8]: inactive
- Potency [9]: inactive
- Potency [10]: inactive
- Potency [11]: inactive
- Potency [12]: inactive

SMILES: COc1ccc(N(C(=O)Oc2c(C)cccc2C)c2ccnc(Nc3ccc(N4CCN(C)CC4)cc3)n2)c(OC)c1
- max response [1]: -8.13% and -61.8%
- Potency [3]: 16.4 µM (active)
- max response [3]: -15.9%
- Potency [4]: 18.7 µM (active)
- Potency [6]: 13.2 µM (active)
- Potency [8]: inactive
- Potency [16]: inactive
- Potency [11]: inactive

SMILES: O=S(=O)(O)C(F)(F)C(F)(F)C(F)(F)C(F)(F)C(F)(F)C(F)(F)C(F)(F)C(F)(F)F
- max response [1]: -8.73%
- max response [2]: 0.89%
- max response [3]: -10.5%
- outcome [4]: inactive
- Potency [5]: inactive
- Potency [14]: inactive
- Potency [6]: inactive
- outcome [17]: inactive [at 92 µM]
- Potency [8]: inactive
- Potency [10]: inactive
- Potency [16]: inactive
- Potency [11]: inactive
- Potency [12]: inactive

SMILES: C[C@]12COC(=O)C[C@@H]1CC[C@@H]1[C@H]2CC[C@@]2(C)[C@H]1CC[C@]2(C)O
- outcome [2]: inactive
- max response [3]: 0.496%
- max response [4]: -1.39%
- outcome [15]: inactive
- Potency [5]: inactive
- Potency [14]: inactive
- Potency [6]: inactive
- Potency [7]: inactive
- Potency [8]: inactive
- Potency [9]: inactive

SMILES: CC(=Cc1csc(C)n1)[C@@H]1C[C@H]2O[C@@H]2CCC[C@H](C)[C@@H](O)[C@@H](C)C(=O)C(C)(C)[C@@H](O)CC(=O)O1
- max response [13]: -79%
- max response [2]: -20.3%
- Potency [3]: 0.0004 µM (active)
- max response [4]: -77%
- Potency [6]: inactive
- Potency [7]: inactive
- Potency [8]: inactive
- Potency [9]: inactive

SMILES: O=[N+]([O-])c1c2ccccc2cc2ccccc12
- max response [13]: -16%
- max response [2]: 3.41%
- max response [3]: -16.7%
- max response [4]: -10.2%
- Potency [5]: inactive
- Potency [14]: inactive
- Potency [8]: 42.8 µM (active)
- Potency [10]: inactive
- Potency [11]: inactive
- Potency [12]: inactive

SMILES: CCCCCC[C@H]1C(=O)O[C@H](C)[C@H](NC(=O)c2cccc(NC=O)c2O)C(=O)O[C@@H](C)[C@@H]1OC(=O)CC(C)C
- Potency [1]: 1.48 µM (active)
- max response [2]: -16%
- Potency [14]: inactive
- Potency [7]: 4.69 µM (active)

SMILES: COc1ccc(C(=O)c2c(C)n(CCN3CCOCC3)c3cc(I)ccc23)cc1
- max response [1]: 4.04%
- outcome [2]: inactive
- outcome [4]: inactive
- outcome [15]: inactive
- Potency [5]: inactive
- Potency [14]: inactive
- Potency [7]: 1.48 µM (active)
- outcome [17]: inactive
- Potency [9]: inactive

SMILES: CCCCOC(=O)c1ccccc1C(=O)OCc1ccccc1
- max response [1]: -23.3%
- max response [3]: -13.6%
- max response [4]: -6.85%
- Potency [5]: inactive
- Potency [14]: inactive
- Potency [6]: inactive
- Potency [7]: inactive
- Potency [8]: inactive
- Potency [9]: inactive
- Potency [10]: inactive
- Potency [16]: inactive
- Potency [11]: inactive
- Potency [12]: inactive

SMILES: CC=C(C)C(=O)N[C@@H](c1ccccc1)[C@@H](O)C(=O)O[C@H]1C[C@@]2(O)[C@@H](OC(=O)c3ccccc3)[C@@H]3[C@]4(OC(C)=O)CO[C@@H]4C[C@H](O)[C@@]3(C)C(=O)[C@H](OC(C)=O)C(=C1C)C2(C)C
- max response [13]: -78.1%
- Potency [3]: 0.001 µM (active)
- Potency [6]: inactive
- Potency [7]: inactive

SMILES: O=C(Nc1ccccc1-c1ccc(Cl)cc1)c1cccnc1Cl
- max response [1]: -3.67%
- max response [3]: -17.8%
- outcome [4]: inactive
- Potency [5]: inactive
- Potency [14]: inactive
- Potency [6]: inactive
- Potency [7]: inactive
- outcome [17]: inactive [at 92 µM]
- Potency [8]: inactive
- Potency [10]: inactive
- Potency [16]: inactive
- Potency [11]: inactive
- Potency [12]: inactive

SMILES: NC(=O)CN1CC(O)CC1=O (stereo unspecified)
- Potency [18]: inactive
- max response [3]: 3.82%

SMILES: COc1ccc2cc(CCC(C)=O)ccc2c1
- outcome [19]: inactive

SMILES: CC1=NN(c2ccccc2)C(=O)C1
- outcome [19]: inactive
